Data: PubChem BioAssay (NCATS)
Results filed as inconclusive are left out. Where a call stands in place of a potency, no number is given. The source made the active and inactive calls. Unless noted, the call rests on the fitted dose curve; in most records, active means well fitted curve in the direction sought with a large enough effect; inconclusive means small, poorly fitted or top-dose-only effect, or another doubt; inactive means no such curve, though single readings can be large; an effect the other way counts as inactive or inconclusive.

Test: S16 Schwann cell viability assay (CellTiter-Glo assay) (AID 624031);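 further: cellular ATP luminescence as a viability measure; nearly all actives have a fitted effect of over 70% in size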
Conditions: S16 rat Schwann cells viability, 24 h; series mostly up to 57.5 µM
Outline: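 This viability control uses native rat S16 Schwann cells grown in DMEM plus 10% FBS. After a 24 h compound treatment at 37 °C, CellTiter-Glo luminescence reports ATP content, scaled against DMSO-treated and cell-free wells.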
In the case of CCCCOc1cc(C(=O)OCCN(CC)CC)ccc1N, the Potency is reported as “inactive”. With Cc1ccc2nc(N)[nH]c(=O)c2c1Sc1ccncc1 the Potency was “inactive”. In the case of Cc1cc(CC(=O)O)n(C)c1C(=O)c1ccc(Cl)cc1, the Potency is reported as “inactive”. For COc1cc2[nH]c(=O)[nH]c(=O)c2cc1OC, the Potency was “inactive”. With CC(=O)Nc1ccc(/C=N/NC(N)=S)cc1 the Potency was “inactive”. In the case of COc1ccc(S(=O)(=O)Nc2nnc(CC(C)C)s2)cc1, the Potency is reported as “inactive”. In the case of C[C@@H]1CN(c2c(F)c(F)c3c(=O)c(C(=O)O)cn(C4CC4)c3c2F)C[C@H](C)N1, the Potency is reported as “inactive”. For CC(=O)Oc1ccc(C2(c3ccc(OC(C)=O)cc3)C(=O)Nc3ccccc32)cc1, the Potency was “inactive”. With CC(=O)CCC(=O)O the Potency was “inactive”. For O=C(O)COc1nn(Cc2ccccc2)c2ccccc12, the Potency was “inactive”. With CCCOC(=O)c1ccccc1 the Potency was “inactive”. In the case of Cc1c(Cl)cccc1Nc1ccccc1C(=O)O, the Potency is reported as “inactive”. For CCOC(=O)[C@H](CCc1ccccc1)N[C@@H](C)C(=O)N1C(=O)N(C)C[C@H]1C(=O)O, the Potency was “inactive”. With CC(=O)c1ccc2c(c1)N(CCCN(C)C)c1ccccc1S2 the Potency was “inactive”.

Test: S16 Schwann cell PMP22 intronic element firefly luciferase assay (AID 624032); further: nearly all actives have a fitted effect of over 30% in size; further: potency means the concentration at half of the fitted maximal effect
Conditions: S16 rat Schwann cells, PMP22 element FLuc, 24 h; series mostly up to 57.5 µM
Outline: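 Rat S16 Schwann cells stably carrying firefly luciferase driven by a PMP22 intronic element, in 10% FBS, treated 24 h at 37 C. ONE-Glo luminescence normalized to PTC124 control and DMSO (0%); curves classed by r2, magnitude and activity.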
For CC(C)(C)C(=O)NCCCC(=O)O, the Potency was “inactive”. In the case of O=C1OC(OC(=O)c2cccnc2Nc2cccc(C(F)(F)F)c2)c2ccccc21 (centres undefined), the Potency is reported as 7.21 µM (active). With NCC(=O)CCC(=O)O the Potency was “inactive”. With NC(=O)NC(=O)Cc1ccccc1 the Potency was “inactive”. For CSc1ccc2c(c1)C(N1CCN(C)CC1)Cc1ccccc1S2 (centres undefined), the Potency was 20.3 µM (active). With CC(=O)NC(Cc1ccccc1)C(=O)O (centres undefined) the Potency was “inactive”. In the case of Cc1cc2c(cc1S(N)(=O)=O)S(=O)(=O)CCC2, the Potency is reported as “inactive”. For CCN(CC)CCSC(=O)C(c1ccccc1)c1ccccc1, the Potency was “inactive”. In the case of NC(CSCC(=O)O)C(=O)O (centres undefined), the Potency is reported as “inactive”. In the case of COc1cc(C(=O)N2CCOCC2)cc(OC)c1OC, the Potency is reported as “inactive”. In the case of C#CCN(C)Cc1ccccc1, the Potency is reported as “inactive”. In the case of CCC(=O)Nc1ccc(O)cc1, the Potency is reported as “inactive”. For CC1(C)CO[C@@H](CC(=O)O)CN1, the Potency was “inactive”. With COc1cc2[nH]c(=O)[nH]c(=O)c2cc1OC the Potency was “inactive”. In the case of CC(=O)Nc1ccc(/C=N/NC(N)=S)cc1, the Potency is reported as “inactive”. In the case of COc1ccc(S(=O)(=O)Nc2nnc(CC(C)C)s2)cc1, the Potency is reported as “inactive”. With CC(=O)CCC(=O)O the Potency was “inactive”. In the case of O=C(O)COc1nn(Cc2ccccc2)c2ccccc12, the Potency is reported as “inactive”. With CCCOC(=O)c1ccccc1 the Potency was “inactive”. With Cc1c(Cl)cccc1Nc1ccccc1C(=O)O the Potency was “inactive”. In the case of CC(=O)c1ccc2c(c1)N(CCCN(C)C)c1ccccc1S2, the Potency is reported as “inactive”.

Test: S16 Schwann cell PMP22 intronic element beta-lactamase assay (AID 624044; calls by dose curve; further: nearly all actives have a fitted effect of over 15% in size)
Conditions: S16 rat Schwann cells, PMP22 element beta-lactamase FRET, 24 h; series mostly up to 38.3 µM
Outline: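 Beta-lactamase reporter under a PMP22 intronic regulatory element in stable S16 rat Schwann cells; 24 h compound exposure. 460 nm blue signal normalized between DMSO (0%) and potassium clavulanate, with 535 nm FRET tracking viability; curves classed by r2 and response.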
With O=C(O)CC(O)C(=O)O (centres undefined) the Potency was “inactive”. With CSc1ccc2c(c1)C(N1CCN(C)CC1)Cc1ccccc1S2 (centres undefined) the Potency was “inactive”. With CC(=O)NC(Cc1ccccc1)C(=O)O (centres undefined) the Potency was “inactive”. With Cc1cc2c(cc1S(N)(=O)=O)S(=O)(=O)CCC2 the Potency was “inactive”. In the case of CCN(CC)CCSC(=O)C(c1ccccc1)c1ccccc1, the Potency is reported as “inactive”. For CN(C)CCN(Cc1ccccc1)c1ccccn1, the Potency was “inactive”. For O=C(O)[C@@H]1CSCN1, the Potency was “inactive”. With CCOc1ccc2ccccc2c1C(=O)N[C@@H]1C(=O)N2[C@@H]1SC(C)(C)[C@@H]2C(=O)O the Potency was “inactive”. In the case of CCCCOc1cc(C(=O)OCCN(CC)CC)ccc1N, the Potency is reported as “inactive”.
